# This is a sample that favours compounds with a hit; in the whole collection about 4.1% have one here.
# TROY signal inh = TROY signaling inhibition; inhibition, % at 10 µM; AID 1347056; Q293 LMP1-TROYcd NF-kB luciferase reporter, 4 h; 360,000 tested, 0.98% active;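 active means compounds whose plate-normalised and pattern-corrected inhibition of the luciferase reporter signal at the single screening dose is 50% or more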
# Shn3 inh set2 = reduces Shn3 3'UTR luciferase signal in osteoblasts; Clone20 osteoblast Shn3 3'UTR firefly luciferase, 24 h; inhibition, % at 12.5 µM; 360,000 tested, 0.52% active; AID 588674;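 active means mean inhibition of at least 75% with every replicate also reaching 75%; inconclusive means mean inhibition at least 75% but some replicate below; inactive means mean inhibition below 75%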;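 further: 0% = median of neutral control wells and 100% = pilot-screen positive control compound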
# MITF TRPM1 inh = reduces MITF-dependent TRPM1 promoter luciferase signal; SK-MEL-5 TRPM1 promoter luciferase, 24 h; inhibition, % at 12.5 µM; 330,000 tested, 0.83% active;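 active means mean inhibition across replicates of 60% or more, whatever share of single replicates reaches that level; inconclusive means some that reach 60%, reason not given; inactive means mean inhibition across replicates below 60%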
# LMP1 NFkB inh = Epstein-Barr LMP1 NF-kappaB reporter inhibition; LMP1-induced NF-kappaB luciferase reporter cells, luminescence; inhibition, % at 12.5 µM; 350,000 tested, 0.69% active; in the data active means inhibition above about 41%; inconclusive means no clear call, values can overlap the other calls;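 further: 0% = neutral control wells and 100% = reference inhibitor control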
# Peg3 promoter = inhibitors of Peg3 promoter; HeLa PEG-Prom luciferase reporter, luminescence, overnight; AID 588405; inhibition, % at 20 µM; 360,000 tested, 1.7% active;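 active means inhibition of at least 50% at 20 µM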
# TWEAK-Fn14 inh = blocks TWEAK-Fn14 interaction in a reporter cell assay; TWEAK-stimulated Fn14 reporter cells, luciferase luminescence, 8 h; inhibition, % at 10 µM; 360,000 tested, 2% active; in the data active means inhibition above about 50%
# Active calls of the source: *; u = inconclusive; x = not tested or not shown.
SMILES,TROY signal inh,Shn3 inh set2,MITF TRPM1 inh,LMP1 NFkB inh,Peg3 promoter,TWEAK-Fn14 inh
COc1ccccc1C(=O)NCC(c1cccs1)N1CCc2ccccc21 (stereo unspecified),12,-7,12,-2,12,20
Cc1ccc(NS(=O)(=O)c2cc([N+](=O)[O-])ccc2NNC(=S)Nc2cccc(Cl)c2)c(C)c1,62*,20,7,6,41,40
COC(=O)c1cnn(-c2cc(Oc3cccc(C)c3)ncn2)c1N,x,-29,-20,-9,-110,91*
c1csc(-c2nc3c4ccccc4c4ccccc4c3[nH]2)c1,-17,-8,0,-11,-6,69*
COc1ccc(-c2nnc(N(C)C(=O)c3ccno3)s2)cc1,x,-73,-79,3,-220,50*
Cc1cc(F)ccc1C(O)c1ncc(-c2ccccc2F)[nH]1 (stereo unspecified),-17,-41,x,x,-37,3
Cc1ccc(C(C(=O)NCc2ccco2)N(C(=O)CNC(=O)c2cccs2)c2c(C)cc(C)cc2C)cc1 (stereo unspecified),0,53,32,-47,58*,-18
COc1ccc(CCNC(=O)c2ccc(OCc3c(C)noc3C)c(OC)c2)cc1,-6,-4,-6,10,6,9
CCOC(=O)c1c(C)[nH]c(C(=O)NNC(=O)c2ccccc2F)c1C,-17,-32,-70,-17,-188,26
O=C(NC(=S)Nc1ccc(N2CCCCC2)cc1)c1ccc2c(c1)OCCO2,77*,27,-6,19,-63,55*
Cc1ccc2c(Cl)cc(Cl)c(OCC(=O)Nc3cc(S(=O)(=O)N(C)C)ccc3C)c2n1,38,42,7,12,48,80*
O=C(CCl)NNC(=O)c1c(O)c2ccccc2[nH]c1=O,-2,0,4,-10,58*,14
COCCN(C(=O)CCc1nnc(Cc2c[nH]c3ccccc23)o1)C(C)C,-7,-10,-5,-12,-12,4
CC[n+]1ccc(/C=C2\Sc3ccccc3N2CCCS(=O)(=O)[O-])c2ccccc21,22,67,8,-5,8,6
Cc1ccc2oc(C(Cl)(Cl)Cl)cc(=O)c2c1,11,42,67*,3,63*,64*
Cc1occc1C(=O)N1CCCC(N2CCN(c3cccc(Cl)c3)CC2)C1 (stereo unspecified),3,0,-10,2,4,20
CCOc1ccc(-n2c(C)c(C(C)=O)c3cc(OC(C)=O)ccc32)cc1,42,46,x,32,26,79*
COc1cccc(NC(=O)COC(=O)CC(NC(N)=O)c2ccc(Cl)cc2)c1 (stereo unspecified),3,2,-3,-3,0,1
O=C(c1ccc(F)cc1)C(CN1CCOCC1)c1ccccc1 (stereo unspecified),22,94*,90*,26,105*,74*
O=C(O)c1cc(/C=N\O)ccc1OCc1ccccc1,-22,-21,2,-8,-26,-1
O=C(Cn1ncc(Cl)c(Cl)c1=O)N1CCOCC1,-2,9,98*,6,97*,81*
Cc1ccccc1C(=O)N1CCN(c2ccc(NC(=O)CSc3ccc(Cl)cc3)cc2)CC1,46,83,50,58*,14,19
Oc1cccc2cc(Nc3ccccc3)cnc12,14,95*,x,x,-35,100*
Clc1ccc(-n2nnc(-c3nccs3)n2)cc1Cl,-17,-59,-44,-16,-201,20
OC(c1cccc(Cl)c1)c1nc(-c2cc3ccccc3o2)cs1 (stereo unspecified),-14,6,x,x,-120,1
SMILES,TROY signal inh,Shn3 inh set2,MITF TRPM1 inh,LMP1 NFkB inh,Peg3 promoter,TWEAK-Fn14 inh
CCOC(=O)N1CCN(CC(O)COc2ccccc2C(C)C)CC1 (stereo unspecified),-18,7,-7,8,11,-6
CCOc1ccc2c(C)nc(NC3=NC(C)(C)C=C(C)N3)nc2c1,-11,10,9,-5,40,-41
CN(Cc1ccco1)C(=O)C1CCCN(c2ncnc3c2nc2n3CCCCC2)C1 (stereo unspecified),-22,63,11,-2,25,-20
COc1cc(C(=O)Nc2ccc(-c3nc4cc(C)ccc4o3)c(O)c2)cc(OC)c1OC,2,34,-5,12,70*,52*
COc1cccc(OCc2cc(/C=N/Nc3ccc(C(=O)O)cc3)ccc2OC)c1,-10,40,6,0,-138,3
CCN(C(=O)CSc1ncccn1)C1CCS(=O)(=O)C1 (stereo unspecified),0,6,4,1,9,10
O=S(=O)(c1cc(Cl)ccc1Cl)N1CCc2ccccc21,14,16,-7,11,27,-2
S=c1[nH]nc(-c2ccncc2)n1/N=C/C(Cl)=C\c1ccccc1,22,-31,-69,-17,-83,81*
CCN(CC)c1ccc(/C=C2\C(=O)N(c3nnc(C)c(=O)[nH]3)N=C2C)cc1,-20,2,2,7,13,75*
O=C(Nc1ccccc1)N1CCSCC1,x,-22,-10,-5,14,73*
COc1ccc(OC)c(NC(=O)c2ccc(CSc3ncccn3)cc2)c1,-2,-3,-36,2,-13,-18
O=C(CSc1nccn1-c1ccccc1)c1ccc(Cl)cc1,-9,-1,-3,-6,-93,-12
C/C(=N/NC(=O)c1ccc2nc[nH]c2c1)c1cccs1,-14,-14,-49,52*,-118,8
COc1cccc(-c2cnc3c(NC(C)=O)cc(-c4cccc(C(=O)NCCN(C)C)c4)cn23)c1,-27,51,x,x,41,-33
CC(=Cc1ccccc1)C=C1SC(=S)N(CCCC(=O)Nc2ccc(C(=O)O)cc2)C1=O,29,-32,x,x,-122,64*
Cc1cnc(NC(=O)CCCc2nc3ccccc3s2)s1,-12,-47,14,-320,98*,-1
Nc1ccc(S(=O)(=O)c2cc(O)c3ccccc3c2O)cc1,74*,-19,42,-5,26,79*
O=C(CSc1cccc(C(F)(F)F)c1)Nc1ccc(Cl)cc1Cl,-4,-7,-4,2,9,-1
Fc1cccc2sc(Nc3nc4cc5c(cc4s3)OCO5)nc12,-70,-66,-71,-80,-327,-25
Cc1cc(C)n2nc(NCc3cccc(Br)c3)nc2n1,80*,19,-4,-1,-6,-18
S=C(Nc1ccc2c(c1)OCO2)Nc1ccccc1Cl,18,9,-9,-4,-99,-3
COC(=O)C1=C(C)NC(C)=C(C(=O)OCC(C)C)C1c1ccccc1[N+](=O)[O-] (stereo unspecified),33,53,19,91*,33,47
